# Sampled rows, rich in hits. Any-hit rate of the full collection: about 2.9%.
# DAGLB inhibitor: DAGLB lipase inhibitors, primary screen, biochemical, fluorescence, HTS; Diacylglycerol lipase-beta (Homo sapiens), Q8NCG7; HEK293T DAGLB membrane lysate, EnzChek fluorogenic substrate; inhibition, % at 5.17 µM; hit rate 0.059% among 340,000; in the data active means inhibition above about 34%;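 further: 0% = enzyme with vehicle and 100% = wells lacking enzyme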
# ABHD5 PLIN5 PPI: ABHD5-PLIN5 interaction inhibitors, primary screen, cell lysate, split luciferase complementation, luminescence; Split G. princeps luciferase complementation, 4 h; Perilipin-5 (Homo sapiens) + 1-acylglycerol-3-phosphate O-acyltransferase ABHD5 (Homo …; inhibition, % at 4 µM; hit rate 0.78% among 360,000;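 active means inhibition above the mean inhibition across every tested compound plus 3 SD, cut at about 22% in these data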;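 further: 0% = DMSO only wells and the 100% control is not disclosed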
# Target sequence (Q00G26 whole entry, looked up): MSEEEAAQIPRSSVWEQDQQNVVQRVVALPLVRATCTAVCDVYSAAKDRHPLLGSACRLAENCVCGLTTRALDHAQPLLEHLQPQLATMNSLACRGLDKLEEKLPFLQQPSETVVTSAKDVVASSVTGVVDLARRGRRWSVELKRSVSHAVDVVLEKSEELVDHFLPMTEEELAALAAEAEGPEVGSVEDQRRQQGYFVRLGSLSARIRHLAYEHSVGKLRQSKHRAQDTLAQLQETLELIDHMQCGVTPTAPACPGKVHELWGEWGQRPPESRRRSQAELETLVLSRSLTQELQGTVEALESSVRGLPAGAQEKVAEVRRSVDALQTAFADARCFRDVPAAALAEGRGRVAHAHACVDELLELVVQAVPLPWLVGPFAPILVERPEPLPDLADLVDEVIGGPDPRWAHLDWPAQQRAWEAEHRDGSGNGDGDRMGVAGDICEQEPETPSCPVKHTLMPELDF
# Target sequence (Q8WTS1 whole entry, looked up): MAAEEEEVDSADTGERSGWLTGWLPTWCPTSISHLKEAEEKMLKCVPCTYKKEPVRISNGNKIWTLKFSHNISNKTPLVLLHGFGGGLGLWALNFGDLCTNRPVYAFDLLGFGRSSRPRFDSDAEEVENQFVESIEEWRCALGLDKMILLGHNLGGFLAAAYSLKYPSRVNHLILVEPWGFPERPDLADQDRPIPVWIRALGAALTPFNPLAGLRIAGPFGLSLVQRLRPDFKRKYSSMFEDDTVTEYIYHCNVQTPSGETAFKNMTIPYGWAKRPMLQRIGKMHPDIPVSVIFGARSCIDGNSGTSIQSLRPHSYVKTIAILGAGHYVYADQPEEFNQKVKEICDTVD
# Rtt109 Vps75: inhibitors of C. albicans Rtt109/Vps75 HAT, primary screen, biochemical, ThioGlo CoA-SH fluorescence, plate reader; Histone acetyltransferase RTT109 (Candida albicans (strain SC5314 / ATCC MYA-2876)), …; inhibition, % at 34.9 µM; hit rate 0.16% among 330,000; purified Rtt109/Vps75, 4 h;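 active means inhibition of at least 50% in every replicate; inconclusive means best replicate reaches 50% inhibition but some replicates fall short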
# sPLA2-III inh: human group III sPLA2 inhibitors, primary screen, biochemical, QFRET, BODIPY PC-A2 liposome substrate; Group 3 secretory phospholipase A2 (Homo sapiens), Q9NZ20; hit rate 0.56% among 370,000; inhibition, % at 12.2 µM; QFRET BODIPY PC-A2 liposome hydrolysis, fluorescence;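 active means inhibition above mean plus 3 SD of compounds lying within the high and low control bounds, cut at about 19% in these data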;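 further: 0% = median of test compound wells and 100% = no enzyme DMSO wells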
# Myeloid diff 2: induction of myeloid progenitor differentiation, primary screen, cell-based, flow cytometry, MLPCN library | hit rate 1% among 360,000 | ER-HoxA9 myeloid progenitors, lysozyme-GFP differentiation | AID 624256, 2012 | calls only at 10 µM;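 active means normalized GFP-positive differentiation at or above the plate's own cutoff, the solvent-only control mean plus 3 SD; inconclusive means no clear call, values can overlap the other calls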;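 further: cells exposed to compound for four days before flow analysis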
# Cardio protect: cardioprotection against H2O2-induced cell death, primary screen, uHTS, H9c2 cells, ATPLite luminescence; H9c2 cardiomyocytes, H2O2 injury protection, 2 h; protection from H2O2 cell death, % at 20 µM; hit rate 0.63% among 360,000; AID 588492, 2011;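 active means compounds giving at least 50% protection of heart cells from peroxide-induced death in the single-dose screen, raw or plate-pattern-corrected value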;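 further: 0% = DMSO wells with peroxide and 100% = DMSO wells without peroxide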
# hGIII sPLA2 conf: human group III sPLA2 inhibitors, confirmation, biochemical, QFRET, triplicate; hit rate 34% among 2,000; inhibition, % at 12.2 µM; shares compounds with sPLA2-III inh; recombinant hGIII-sPLA2, BODIPY PC-A2 QFRET fluorescence;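 active means mean inhibition across triplicates above the hit cutoff set in the earlier primary screen, cut at about 19% in these data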;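 further: 0% = enzyme with DMSO and 100% = DMSO wells lacking enzyme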
# BODIPY interf: 535nm fluorescence optical interference, confirmation, artefact control for HGIII-sPLA2 inhibitor project, biochemical, QFRET | shares compounds with sPLA2-III inh | BODIPY FL product fluorescence interference | inhibition, % at 12.2 µM | hit rate 8.5% among 2,000;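 active means average inhibition above the solvent-only control mean plus 3 SD, cut at about 6% in these data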;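 further: 0% = DMSO with substrate plus product and 100% = DMSO with substrate alone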
# BODIPY interf DR: 535nm fluorescence optical interference, dose response, artefact control for HGIII-sPLA2 inhibitor project, biochemical, QFRET | BODIPY FL product fluorescence interference, cell-free | shares compounds with sPLA2-III inh | AID 743455, 2014 | 240 tested, under 10 active | IC50, µM;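 active means IC50 at or below 10 µM; inactive means IC50 above 10 µM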
# Active calls of the source: *; i = inactive; u = inconclusive; x = no result shown.
SMILES,DAGLB inhibitor,ABHD5 PLIN5 PPI,Rtt109 Vps75,sPLA2-III inh,Myeloid diff 2,Cardio protect,hGIII sPLA2 conf,BODIPY interf,others
O=C(NNc1nc(-c2ccccc2)cs1)c1ccc(F)cc1,0,-4,2,36*,i,3,46*,11*,
Cc1onc(-c2c(Cl)cccc2Cl)c1C(=O)N/N=C(\N)COc1ccc(Cl)cc1,-12,21,21,28*,i,70*,31*,0,BODIPY interf DR=>122
N#C/C(C(=O)N1CCCC1)=C1/N=C(N)c2ccccc21,0,-6,-1,4,i,0,x,x,
C/C(=N/NS(=O)(=O)c1ccc(C)cc1)c1ccc(NC(=O)C(F)(F)F)cc1,-3,-12,1,22*,i,-4,3,0,
COc1ccc(Nc2nc3ccccc3n3nnnc23)cc1,0,3,-2,6,i,32,x,x,
O=C(NC(=S)N1CCN(C/C=C/c2ccccc2)CC1)c1c(F)cccc1F,-2,3,1,27*,i,4,24*,-2,
CCOc1nc(Nc2ccc([N+](=O)[O-])cc2)nc(NC(C)(C)C)n1,2,-5,4,21*,i,-5,1,1,
COC(=O)C[C@H]1CC[C@@H]2[C@@H](COc3ccc(NC(=O)c4ccno4)cc3C(=O)N2C)O1,x,x,x,20*,x,x,5,-3,
Cc1ccc(C)c(N2CCN(S(=O)(=O)c3c(C)noc3/C=C/N(C)C)CC2)c1,7,-4,-8,23*,i,-16,29*,-8,BODIPY interf DR=>122
CN(C(=O)Nc1ccc(Cl)c(Cl)c1)c1ccccc1C(=O)O,-1,0,-4,21*,i,-10,5,-4,
O=C(CSc1cccc[n+]1[O-])Nc1cc2c(cc1Cl)C(=O)c1ccccc1C2=O,1,-10,-4,19*,i,-8,-8,6.5*,
Brc1ccc(-c2csc(/N=C/N3CCCC3)n2)cc1,-4,-2,8,-3,i,-1,x,x,
Cc1ccc(S(=O)(=O)NCCC(=O)N2CC(C)OC(C)C2)cc1 (stereo unspecified),-1,0,-5,22*,i,-2,1,-8,
CC(=O)COc1ccccc1OC(=O)c1ccco1,1,0,-4,-1,i,0,x,x,
CCCCC(=O)NC(c1ccccc1Cl)c1ccc2cccnc2c1O (stereo unspecified),9,10,2,28*,x,45,25*,-5,
CCOCCCNC(=O)COC(=O)/C=C/c1ccc(S(=O)(=O)N2CCc3ccccc32)cc1,-4,5,2,-18,i,6,x,x,
Cc1ccc([N+](=O)[O-])cc1N/C=C/C(=O)c1ccco1,1,-1,13,-4,i,2,x,x,
COC(=O)[C@]12C[C@H](CC(=O)N3CCOCC3)C(=O)N(Cc3ccc(Cl)cc3Cl)C1=C[C@H](C1CCCC1)O[C@@H]2C,x,x,x,77*,x,x,-16,-23,
CC(C)C[C@H](NC(=O)c1nc[nH]c1C(=O)N[C@@H](CCCCN)C(=O)OC(C)(C)C)C(=O)OC(C)(C)C,3,-1,28,x,i,1,x,x,
CCCn1c(=S)[nH]c2cc(C(=O)N3CCN(C4CCCCC4)CC3)ccc2c1=O,1,-3,6,20*,i,4,13,-13,
COc1ccc(NC(=O)c2cnc3ccccn3c2=O)c(OC)c1,-5,-7,-7,-5,i,16,x,x,
COc1cccc(Nc2cc(C)c3ccccc3n2)c1,-2,4,-10,-3,i,-4,x,x,
